Calls of active or inactive are those of the source.
Assays:
[1] = small molecules captured by biotinylated probe aFSTL3 – biochemical, small-molecule microarray, fluorescence 635/667, stem cell growth factor project, primary screen (AID 1064); conditions: higher = more signal;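 note: measures binding of the biotinylated anti-FSTL3 antibody to printed compounds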
[2] = binders from COS7 lysate, DM2A8 probe, primary screen, torsin A project, cell lysate, small-molecule microarray, fluorescence 635/667 (AID 1065); conditions: higher = more signal, COS7 lysate expressing mutant human TOR1A
[3] = small molecules captured by biotinylated probe aFGF2 – biochemical, small-molecule microarray, fluorescence 635/667, stem cell growth factor project, primary screen (AID 1067); conditions: higher = more signal;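 note: measures binding of biotinylated aFGF2 protein to printed compounds on slides; z-score merges feature fluorescence and signal-to-noise across triplicate slides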
[4] = small molecules captured by biotinylated probe aFGF10 – biochemical, small-molecule microarray, fluorescence 635/667, stem cell growth factor project, primary screen (AID 1071); conditions: higher = more signal;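 note: score merges 667 nm spot intensity and signal to noise from triplicate slides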
[5] = molecular target: Neurogenic locus notch homolog protein 2 (Homo sapiens) (UniProt Q04721); test: small molecules binding Notch2 protein – biochemical, small-molecule microarray, 635 nm fluorescence, stem cell growth factors, primary screen (AID 1073); conditions: higher = more signal
Neurogenic locus notch homolog protein 2 (Homo sapiens), sequence (Q04721 whole entry, looked up, canonical isoform): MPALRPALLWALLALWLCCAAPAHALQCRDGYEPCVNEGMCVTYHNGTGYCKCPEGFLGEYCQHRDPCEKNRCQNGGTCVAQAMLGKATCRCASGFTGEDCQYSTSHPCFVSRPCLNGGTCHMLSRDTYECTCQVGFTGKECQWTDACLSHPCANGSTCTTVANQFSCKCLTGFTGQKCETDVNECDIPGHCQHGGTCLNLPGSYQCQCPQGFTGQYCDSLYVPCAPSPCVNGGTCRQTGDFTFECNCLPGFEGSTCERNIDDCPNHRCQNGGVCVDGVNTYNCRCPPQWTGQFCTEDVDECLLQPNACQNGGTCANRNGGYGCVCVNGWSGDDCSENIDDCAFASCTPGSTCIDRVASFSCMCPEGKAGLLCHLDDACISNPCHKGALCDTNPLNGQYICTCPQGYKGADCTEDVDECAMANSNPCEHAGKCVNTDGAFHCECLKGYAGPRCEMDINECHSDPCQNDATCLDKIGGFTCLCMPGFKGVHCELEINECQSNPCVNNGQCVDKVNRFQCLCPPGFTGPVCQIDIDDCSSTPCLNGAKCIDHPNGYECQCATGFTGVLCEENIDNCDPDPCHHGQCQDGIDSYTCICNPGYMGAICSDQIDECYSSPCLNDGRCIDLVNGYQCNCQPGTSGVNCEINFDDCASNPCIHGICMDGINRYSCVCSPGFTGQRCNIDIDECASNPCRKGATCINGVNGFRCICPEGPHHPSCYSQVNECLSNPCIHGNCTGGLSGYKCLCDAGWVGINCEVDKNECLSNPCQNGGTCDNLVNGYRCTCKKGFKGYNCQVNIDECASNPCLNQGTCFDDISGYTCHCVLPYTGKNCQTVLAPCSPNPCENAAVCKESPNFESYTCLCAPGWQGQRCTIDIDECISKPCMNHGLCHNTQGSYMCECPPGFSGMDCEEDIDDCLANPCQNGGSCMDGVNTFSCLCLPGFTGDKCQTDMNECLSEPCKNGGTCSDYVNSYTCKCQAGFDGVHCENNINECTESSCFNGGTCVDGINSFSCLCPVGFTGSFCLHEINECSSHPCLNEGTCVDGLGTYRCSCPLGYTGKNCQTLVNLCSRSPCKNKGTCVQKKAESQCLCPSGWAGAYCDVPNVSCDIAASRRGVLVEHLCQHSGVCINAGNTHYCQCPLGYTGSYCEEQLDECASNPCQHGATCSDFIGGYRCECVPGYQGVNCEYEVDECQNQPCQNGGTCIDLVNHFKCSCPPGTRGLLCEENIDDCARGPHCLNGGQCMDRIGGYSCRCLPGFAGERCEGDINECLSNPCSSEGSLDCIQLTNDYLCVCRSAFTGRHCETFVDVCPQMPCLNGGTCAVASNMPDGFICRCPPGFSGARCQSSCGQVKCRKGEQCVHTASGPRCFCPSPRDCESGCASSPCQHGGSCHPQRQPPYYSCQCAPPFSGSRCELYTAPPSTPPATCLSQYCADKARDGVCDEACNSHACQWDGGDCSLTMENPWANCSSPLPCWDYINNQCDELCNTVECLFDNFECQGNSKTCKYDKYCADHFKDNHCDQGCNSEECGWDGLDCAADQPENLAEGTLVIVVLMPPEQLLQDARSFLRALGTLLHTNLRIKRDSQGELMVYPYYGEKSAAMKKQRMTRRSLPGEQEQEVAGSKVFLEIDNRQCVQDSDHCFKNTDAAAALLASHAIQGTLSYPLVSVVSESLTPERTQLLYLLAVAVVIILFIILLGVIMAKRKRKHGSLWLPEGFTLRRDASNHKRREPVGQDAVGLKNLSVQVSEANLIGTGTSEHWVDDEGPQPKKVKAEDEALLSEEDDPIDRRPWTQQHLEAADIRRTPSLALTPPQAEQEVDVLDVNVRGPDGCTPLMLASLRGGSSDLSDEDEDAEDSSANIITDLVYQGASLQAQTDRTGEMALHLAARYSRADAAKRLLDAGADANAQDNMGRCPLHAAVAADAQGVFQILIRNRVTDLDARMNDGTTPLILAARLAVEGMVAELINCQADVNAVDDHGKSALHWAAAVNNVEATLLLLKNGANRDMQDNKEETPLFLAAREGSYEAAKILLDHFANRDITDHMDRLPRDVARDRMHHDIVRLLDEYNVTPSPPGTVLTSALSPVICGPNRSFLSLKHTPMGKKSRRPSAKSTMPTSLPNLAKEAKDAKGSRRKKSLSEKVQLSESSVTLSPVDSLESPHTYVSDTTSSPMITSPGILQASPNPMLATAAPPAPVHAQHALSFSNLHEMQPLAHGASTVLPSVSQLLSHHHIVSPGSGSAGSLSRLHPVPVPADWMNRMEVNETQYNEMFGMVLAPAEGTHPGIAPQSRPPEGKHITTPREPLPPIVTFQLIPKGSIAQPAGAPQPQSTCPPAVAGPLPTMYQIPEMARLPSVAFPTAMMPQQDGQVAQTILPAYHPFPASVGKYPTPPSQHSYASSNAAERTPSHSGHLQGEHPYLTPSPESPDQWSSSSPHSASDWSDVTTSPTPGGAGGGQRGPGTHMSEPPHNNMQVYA

[6] = molecular target: Pro-neuregulin-1, membrane-bound isoform (Homo sapiens) (UniProt Q02297); test: small molecules binding neuregulin-1 protein – biochemical, small-molecule microarray, fluorescence 635/667, psychiatric disease protein project, primary screen (AID 1075); conditions: NRG1 binding, 635 nm fluorescence, higher = more signal;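 note: score combines 667 nm spot fluorescence with signal to noise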
Pro-neuregulin-1, membrane-bound isoform (Homo sapiens), sequence (Q02297 whole entry, looked up, the tested form may be a part, canonical isoform): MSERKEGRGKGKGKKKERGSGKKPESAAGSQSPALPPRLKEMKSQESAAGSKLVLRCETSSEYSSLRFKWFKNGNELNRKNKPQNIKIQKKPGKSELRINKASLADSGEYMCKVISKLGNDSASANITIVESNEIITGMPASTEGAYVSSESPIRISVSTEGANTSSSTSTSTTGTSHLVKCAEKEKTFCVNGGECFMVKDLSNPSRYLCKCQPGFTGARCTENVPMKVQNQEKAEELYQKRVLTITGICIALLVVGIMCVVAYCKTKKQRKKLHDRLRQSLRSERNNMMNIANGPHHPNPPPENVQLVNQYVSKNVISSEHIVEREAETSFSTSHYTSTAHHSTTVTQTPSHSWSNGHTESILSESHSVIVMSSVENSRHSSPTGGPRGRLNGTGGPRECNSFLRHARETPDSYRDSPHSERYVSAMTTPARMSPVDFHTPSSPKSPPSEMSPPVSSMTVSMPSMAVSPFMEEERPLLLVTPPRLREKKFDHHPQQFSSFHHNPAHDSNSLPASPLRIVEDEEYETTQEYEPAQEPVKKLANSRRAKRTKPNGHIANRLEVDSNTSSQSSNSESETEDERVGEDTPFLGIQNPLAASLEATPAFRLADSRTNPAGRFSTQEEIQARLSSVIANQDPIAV

[7] = test system: Neuregulin-1 EGF-like domain; test: small molecules binding NRG1 EGF domain – biochemical, small-molecule microarray, 635 nm fluorescence, primary screen (AID 1081); conditions: higher = more signal;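 note: binding of the protein to compounds printed on small-molecule microarray slides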
[8] = FRG1 expression reporter modulators in myotubes – cell-based, C2C12 myotubes, firefly/Renilla luciferase, luminescence, FRG1 inhibition for FSHD, primary screen (AID 1084); conditions: FRG1 promoter luciferase, higher = more signal, called active from +8 up or from −8 down
[9] = small molecules captured by biotinylated probe aFST – biochemical, small-molecule microarray, fluorescence 635/667, stem cell growth factor project, primary screen (AID 1086); conditions: higher = more signal;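 note: score merges 667 nm fluorescence with signal-to-noise of each printed compound spot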
[10] = binders of probe aHhip on microarray, primary screen, stem cell growth factor project, biochemical, small-molecule microarray, fluorescence 635/667 (AID 1087); conditions: higher = more signal;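 note: score merges spot fluorescence at 667nm with spot signal to noise ratio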

## CC(C)N1C(=O)C[C@@](C(=O)NCc2ccccc2)(c2ccc([N+](=O)[O-])cc2)[C@H]1c1ccc(CO)cc1
[1]
  composite z-score: 0.539
[2]
  composite z-score: 1.22
[3]
  composite z-score: -0.138
[4]
  composite z-score: -0.136
[5]
  composite z-score: 0.0796
[6]
  composite z-score: -0.524
[7]
  composite z-score: 1.25
[8]
  z-score: 0.167 (inactive)
[9]
  composite z-score: -0.699
[10]
  composite z-score: -0.201

## CCCCCN1CC=CC23O[C@@H]4/C=C\CCC(C)OC(=O)C4[C@H]2C(=O)N(CCCCCO)[C@@H]3C1=O (stereo not given in full)
[1]
  composite z-score: -0.0551
[2]
  composite z-score: 0.698
[3]
  composite z-score: -0.0871
[4]
  composite z-score: -0.524
[5]
  composite z-score: -0.862
[6]
  composite z-score: 0.948
[7]
  composite z-score: -0.69
[8]
  z-score: 0.312 (inactive)
[9]
  composite z-score: -0.467
[10]
  composite z-score: 0.344

## CC(C)NC(=O)[C@@]1(Cc2ccccc2I)c2ccccc2C(=O)N(Cc2ccccc2)[C@H]1c1ccc(CO)cc1
[1]
  composite z-score: 0.0478
[2]
  composite z-score: 0.613
[3]
  composite z-score: -0.017
[4]
  composite z-score: 0.554
[5]
  composite z-score: 0.787
[6]
  composite z-score: 1.38
[7]
  composite z-score: 0.986
[8]
  z-score: -2.91 (inactive)
[9]
  composite z-score: 0.612
[10]
  composite z-score: 0.0401

## C=C[C@@H](COC(C)=O)N(Cc1ccccc1[N+](=O)[O-])S(=O)(=O)c1ccc(Br)cc1
[1]
  composite z-score: 0.0537
[2]
  composite z-score: 0.98
[3]
  composite z-score: 0.033
[4]
  composite z-score: 0.372
[5]
  composite z-score: 1.01
[6]
  composite z-score: 0.939
[7]
  composite z-score: 0.974
[8]
  z-score: -3.14 (inactive)
[9]
  composite z-score: 0.399
[10]
  composite z-score: 0.0524

## COCCOC(=O)N1C(=O)[C@@]2(c3cc(C#CCC(C(=O)OC)C(=O)OC)ccc31)[C@H](c1ccccc1OCCO)N1[C@H](c3ccccc3)[C@H](c3ccccc3)OC(=O)[C@H]1[C@@H]2C(N)=O
[1]
  composite z-score: -0.0037
[2]
  composite z-score: 0.532
[3]
  composite z-score: 0.0495
[4]
  composite z-score: 1.17
[5]
  composite z-score: 0.923
[6]
  composite z-score: 1.42
[7]
  composite z-score: 1.21
[8]
  z-score: -0.885 (inactive)
[9]
  composite z-score: 0.0716
[10]
  composite z-score: 0.107

## CCCCCCc1nc(CCCc2cc3c(c(CCCCCC)n2)[Si](C(C)C)(C(C)C)OC3)cc2c1[Si](C(C)C)(C(C)C)OC2
[1]
  composite z-score: -0.0039
[2]
  composite z-score: 0.0271
[3]
  composite z-score: -0.149
[4]
  composite z-score: -0.408
[5]
  composite z-score: -0.955
[6]
  composite z-score: -0.247
[7]
  composite z-score: -0.774
[8]
  z-score: 0.521 (inactive)
[9]
  composite z-score: -0.344
[10]
  composite z-score: 0.0274

## C=CC[C@@]1(C(=O)N2CCOCC2)N=C(c2ccc(OCCCO)cc2)O[C@@H]1c1ccccc1N=[N+]=[N-]
[1]
  composite z-score: 0.529
[2]
  composite z-score: 0.985
[3]
  composite z-score: -0.0073
[4]
  composite z-score: 0.853
[5]
  composite z-score: 1.53
[6]
  composite z-score: 1.44
[7]
  composite z-score: 1.19
[8]
  z-score: -0.469 (inactive)
[9]
  composite z-score: 0.993
[10]
  composite z-score: 0.21

## COC(=O)C(CC#Cc1ccc2c(c1)[C@]1(C(=O)N2)[C@H](C(=O)NC[C@H](O)c2ccccc2)[C@H]2C(=O)O[C@H](c3ccccc3)[C@H](c3ccccc3)N2[C@@H]1c1ccc(OCCO)cc1)C(=O)OC
[1]
  composite z-score: 1.4
[2]
  composite z-score: 1.2
[3]
  composite z-score: 0.225
[4]
  composite z-score: 0.641
[5]
  composite z-score: 1.37
[6]
  composite z-score: 1.41
[7]
  composite z-score: 1.3
[8]
  z-score: 1.9 (inactive)
[9]
  composite z-score: 2.31
[10]
  composite z-score: -0.447

## CC(C)C(=C=CC[C@H](O)c1ccccc1OCCO)C[C@H](O)c1ccccn1
[1]
  composite z-score: -0.102
[2]
  composite z-score: 1.51
[3]
  composite z-score: -0.125
[4]
  composite z-score: 0.486
[5]
  composite z-score: 0.695
[6]
  composite z-score: 1.66
[7]
  composite z-score: 1.36
[8]
  z-score: -1.68 (inactive)
[9]
  composite z-score: 0.164
[10]
  composite z-score: -0.201

## C=CCC(OC(C)=O)[C@@H]1[C@@H](N(Cc2ccc(-c3ccccc3)cc2)C(=O)Cc2ccc(F)cc2)c2cc(OCCCO)ccc2N1C(=O)c1ccc2ccccc2n1 (stereo not given in full)
[1]
  composite z-score: -0.12
[2]
  composite z-score: -0.0608
[3]
  composite z-score: 0.0198
[4]
  composite z-score: -0.372
[5]
  composite z-score: 0.0329
[6]
  composite z-score: 0.164
[7]
  composite z-score: -0.421
[8]
  z-score: -0.649 (inactive)
[9]
  composite z-score: 0.167
[10]
  composite z-score: 0.0623

## O=C1O[C@@H](c2ccccc2)[C@@H](c2ccccc2)N2[C@@H](c3ccc(OCCO)cc3)[C@]3(C(=O)Nc4ccccc43)[C@@H](C(=O)Nc3nc4ccccc4s3)[C@H]12
[1]
  composite z-score: 0.509
[2]
  composite z-score: 0.58
[3]
  composite z-score: 0.0732
[4]
  composite z-score: 0.962
[5]
  composite z-score: 1.49
[6]
  composite z-score: 1.45
[7]
  composite z-score: 1.3
[8]
  z-score: -3.08 (inactive)
[9]
  composite z-score: 1.01
[10]
  composite z-score: 0.629

## O=c1oc(-c2ccccc2)nc2cc(Br)ccc12
[1]
  composite z-score: -0.0862
[2]
  composite z-score: 0.0961
[3]
  composite z-score: -0.103
[4]
  composite z-score: 0.298
[5]
  composite z-score: 0.325
[6]
  composite z-score: -0.0187
[7]
  composite z-score: 0.52
[8]
  z-score: -0.409 (inactive)
[9]
  composite z-score: 0.127
[10]
  composite z-score: -0.287

## CCOC(=O)C1=C[C@@H](CC)N(S(=O)(=O)c2ccc(C)cc2)[C@H]1c1ccccc1
[1]
  composite z-score: 0.119
[2]
  composite z-score: -0.872
[3]
  composite z-score: 0.0603
[4]
  composite z-score: 0.572
[5]
  composite z-score: 1.61
[6]
  composite z-score: 1.1
[7]
  composite z-score: 0.919
[8]
  z-score: -1.74 (inactive)
[9]
  composite z-score: 0.962
[10]
  composite z-score: 0.0373

## COC(=O)c1c(CC[C@@H](CO)NC(=O)N[C@@H](Cc2ccccc2)Cn2cc(C3(O)CCCCC3)nn2)oc(C(C)=O)c1C(=O)OC
[1]
  composite z-score: -0.352
[2]
  composite z-score: 1.02
[3]
  composite z-score: -0.0478
[4]
  composite z-score: 0.337
[5]
  composite z-score: 0.617
[6]
  composite z-score: 0.824
[7]
  composite z-score: 0.862
[8]
  z-score: 1.14 (inactive)
[9]
  composite z-score: 0.439
[10]
  composite z-score: -0.0994

## N#Cc1ccc(NN2C(C(O)c3ccc([N+](=O)[O-])cc3)C=CC3C(=O)N(c4ccccc4)C(=O)C32)cc1 (stereo not given)
[1]
  composite z-score: 0.298
[2]
  composite z-score: -0.0479
[3]
  composite z-score: 0.11
[4]
  composite z-score: 0.921
[5]
  composite z-score: 1.59
[6]
  composite z-score: 1.66
[7]
  composite z-score: 1.35
[8]
  z-score: 0.536 (inactive)
[9]
  composite z-score: 0.899
[10]
  composite z-score: -0.287

## C[C@]1(C(=O)NCc2ccccc2)c2ccccc2C(=O)N(Cc2ccc(OC(F)(F)F)cc2)[C@H]1c1ccc(CO)cc1
[1]
  composite z-score: 0.161
[2]
  composite z-score: 1.14
[3]
  composite z-score: -0.0507
[4]
  composite z-score: -0.0562
[5]
  composite z-score: -0.323
[6]
  composite z-score: 0.349
[7]
  composite z-score: 0.711
[8]
  z-score: -4.27 (inactive)
[9]
  composite z-score: -0.409
[10]
  composite z-score: -0.431

## CCOC(=O)C1=C[C@@H](C(C)C)N(S(=O)(=O)c2ccc(C)cc2)[C@H]1c1ccc(C(C)C)cc1
[1]
  composite z-score: -0.462
[2]
  composite z-score: 0.352
[3]
  composite z-score: -0.0647
[4]
  composite z-score: 0.543
[5]
  composite z-score: 1.52
[6]
  composite z-score: 0.609
[7]
  composite z-score: 0.683
[8]
  z-score: -1.89 (inactive)
[9]
  composite z-score: 0.937
[10]
  composite z-score: -0.0754
